# Results: PubChem BioAssay AID504648 (National Center for Advancing Translational Sciences (NCATS), 2011)
# Screen size: about 390,000 compounds; about 610 (0.16%) were called active. Roughly 4% stayed inconclusive and do not appear here. The call rests on the fitted dose curve; in most records, active means well fitted inhibition curve with a large enough effect; inconclusive means small, poorly fitted or top-dose-only effect, or effect the other way, or another doubt; inactive means no such curve, though single readings can be large or run the other way. The entries come from a sample that favours actives as a whole. Entries that show only a call come without a potency.
# Experiment: Nrf2 qHTS screen for inhibitors: counterscreen for cytotoxicity
# Conditions: A549 ARE-Fluc cells, CellTiter-Fluor viability, 18-24 h; series mostly up to 46 µM
# Text: NIH Molecular Libraries Probe Production Network [MLPCN]
# NIH Chemical Genomics Center [NCGC]
# Assay Provider: Shyam Biswal, Johns Hopkins University
# Nrf2 is a transcription factor that maintains cellular redox homoestasis and protects cells from xenobiotics. Nrf2 binds to the antioxidant response element (ARE) to induce gene expression of a broad spectrum of genes that encode for antioxidants. […] Finding a small molecule that act as an inhibitor of Nrf2 function would represent a novel therapeutic target that could lead to improvement in survival of patients undergoing chemo- and/or radio- therapy.
# So here we implemented a counterscreen to weed out the cytotoxic compounds.
# 1. Shibata, T., et al., Genetic Alteration of Keap1 Confers Constitutive Nrf2 Activation and Resistance to Chemotherapy in Gallbladder Cancer. Gastroenterology, 2008.
# 2. Sjoblom, T., et al., The consensus coding sequences of human breast and colorectal cancers. Science, 2006. 314(5797): p. 268-74.
# NCGC Assay Protocol Summary:
# A concentration-response assay was performed with A549 ARE_Fluc cells which are suspended in 5% FBS OPTI-MEM. Five uL were dispensed into 1536-well white TC-treated plate using the Kalypsys dispenser to achieve a density of 5000 cells/well in all columns except column 1. The plate is incubated at 37deg C at 5% CO2 for 2 hours before 23 nL of compounds are added with the Kalypsys pin tool equipped with a 1,536-pin array containing 10-nL slotted pins (FP1S10, 0.457-mm diameter, 50.8 mm long; V&P Scientific). The control compounds Budesonide and Staurosporine are both added at a concentration of 2mM and Budesonide is also added as a 1:10 titration, starting at 200uM, to achieve dose-response. After an 18-24 hour incubation at 37deg C at 5% CO2, 5ul of medium is added to column 1. Afterwards 1ul of 5x of CellTiter-Fluor (Promega) is added to every well. The plate is then incubated at 37deg C at 5% CO2 for 30 minutes before they are read on the ViewLux (Perkin Elmer) for a fluorescent read Ex=405(10)/Em=525(10) for a 3 second exposure, 2x binning, and high gain. Then 3 uL of 3x BugLite is dispensed into all wells and the plate is incubated at ambient room temperature for 15 minutes. Afterwards another ViewLux read is performed using the clear filter to get a luminescent read with the settings of 40 second exposure, 2x binning, and high gain. Cytotoxicity is assessed through the first fluorescent read and then biochemical activity against Nrf2 is measured in the luminescent read.
# Potency means the concentration at half of the fitted maximal effect.
row,SMILES,Potency
1,CC(Cc1ccccc1)NCCC(c1ccccc1)c1ccccc1 (stereo not given),inactive
2,Cc1ccc(-n2c(/C=C/c3cccc(C(F)(F)F)c3)nc3ccccc3c2=O)cc1,inactive
3,COc1cc([C@@H]2c3cc4c(cc3[C@H](OC(C)=O)[C@H]3COC(=O)[C@H]23)OCO4)cc(OC)c1OC,inactive
4,CC(=O)OC1C2(CC3N4C(=O)C5(CO)SSC4(CC31O)C(=O)N5C)OC(C)C(C)(C)C2=O (stereo not given),7.31 µM (active)
5,CC(C)c1ccc(-n2c(O)c(/C=N/N3CCOCC3)c(=O)[nH]c2=S)cc1,inactive
6,CC(C)(C)[C@]1(O)C[C@@H]2OC(=O)C[C@@]23C(=O)O[C@@H]2OC(=O)[C@H](O)[C@]213,inactive
7,c1ccc(CC2CCCCN2)cc1 (stereo not given),inactive
8,CC1=CC(=Cc2sc3ccccc3[n+]2C)C=C(C)O1,2.59 µM (active)
9,CSc1nc2ccc(C)cc2c(=O)n1-c1cccnc1,inactive
10,O=Cc1cn(Cc2ccc(F)cc2Cl)c2ccccc12,inactive
11,CCN(CC)c1ccc([N+](=O)[O-])c2cccnc12,inactive
12,Cc1cccc(OP(=O)(Oc2cccc(C)c2)OC(c2ccccc2)C(F)(F)F)c1 (stereo not given),inactive
13,CC(C)(C)c1ccc(CN2C(=O)CN=C(c3ccccc3)c3ccccc32)cc1,25.9 µM (active)
14,CN1CCN(c2cc(N3CCNCC3)ccc2[N+](=O)[O-])CC1,16.4 µM (active)
15,Cc1ccc(C(C)C)c(OCC(=O)N2CCN(CC(=O)N3CCOCC3)CC2)c1,inactive
16,O=C1CC(=O)N(Cc2ccccc2)C(=O)N1CCCCCCN1C(=O)CC(=O)N(Cc2ccccc2)C1=O,inactive
17,Cc1ccc(NC(=O)N(Cc2ccc3c(c2)OCO3)C2CCN(Cc3ccccc3)CC2)cc1F,inactive
18,CCC(C)(O)C(=O)OC1C(=O)OC2CC3C(C)=CC(=O)C(O)C3(C)C3C4(O)OCC23C1C(C)C4O (stereo not given),5.8 µM (active)
19,S=P(c1ccccc1)(c1ccccc1)c1c(-c2ccccc2)[nH]c2ccccc12,inactive
20,COC(=O)C1=C(c2cc3ccccc3o2)C[C@@H]2CC[C@H]1N2C(=O)NC1CCCCC1,inactive
21,O=P1(Oc2ccccc2)CC(O)C(O)C(COCc2ccccc2)O1 (stereo not given),inactive
22,CCN(CC)C(=O)c1ccc(NC(=O)c2sccc2-c2ccccc2)cc1,inactive
23,COc1cccc(-c2nc3ccc(N4CCN(C)CC4)cc3[nH]2)c1,inactive
24,CCCCCCCCCCCCn1ccc(=N)cc1,inactive
25,CN(c1ccccc1)c1ccc([N+](=O)[O-])c2nonc12,20.6 µM (active)
26,CC(c1ccccc1)(c1ccccc1)c1ccncc1,inactive
27,CO[C@H]1[C@@H](O)[C@@H](C)O[C@H](O[C@H]2[C@H](Oc3cccc4c(O)c5c(=O)oc6ccc(C)c7c(=O)oc(c34)c5c67)O[C@H](C)[C@H](O)[C@@H]2O)[C@@H]1O,inactive
28,Cc1ccc(Cn2nnnc2CN2CCC(n3nnc4ccccc43)CC2)cc1,inactive
29,CCN1CCN(c2ccc([N+](=O)[O-])cc2C#N)CC1,inactive
30,O=C(O)c1cc[c]([Sb](=[O])([OH])[OH])cc1[N+](=O)[O-],inactive
